B1: PhoQ; a variant is named by its letters at X, in order, P23837 (parent)
chain: MKKLLRLFFPLSLRVRFLLATAAVVLVLSLAYGMVALIGYSVSFDKTTFRLLRGESNLFYTLAKWENNKLHVELPENIDKQSPTMTLIYDENGQLLWAQRDVPWLMKMIQPDWLKSNGFHEIEADVNDTSLLLSGDHSIQQQLQEVREDDDDAEMTHSVAVNVYPATSRMPKLTIVVVDTIPVELKSSYMVWSWFIYVLSANLLLVIPLLWVAAWWSLRPIEALAKEVRELEEHNRELLNPATTRELTSLVRNLNRLLKSERERYDKYRTTLTDLTHSLKTPLXXLQXXLRSLRSEKMSVSDAEPVMLEQISRISQQIGYYLHRASMRGGTLLSRELHPVAPLLDNLTSALNKVYQRKGVNISLDISPEISFVGEQNDFVEVMGNVLDNACKYCLEFVEISARQTDEHLYIVVEDDGPGIPLSKREVIFDRGQRVDTLRPGQGVGLAVAREITEQYEGKIVAGESMLGGARMEVIFGRQHSAPKDE

Over roughly 140,000 sequences, “enrichment ratio after two sorts for PhoP signalling” has its median near 0; the highest 2% begin near 11. Many of the other results were omitted from the sample, so the highest values are more common in it than they were.

In the assay the parent is B1. Nature of the assay: enrichment ratio after two sorts for PhoP signalling (ratio (wild type AVST 3.29)); higher = more functional. The conditions noted are these: with PhoP (E. coli).
Take MSGG: the enrichment ratio is not above 0.25. For KSHM the value was not above 0.25; for KSFL, not above 0.25; for MSFL, 13.3. For MSGA the value was 0.29; for SKYM, not above 0.25. For CCSC the value was not above 0.25; for FTRK, not above 0.25; for MDDW, not above 0.25. For ADPG, the enrichment ratio is not above 0.25. The value for VPPG was not above 0.25; that for LIYG was not above 0.25; that for MSCV was 15.3. For MSCE the value was not above 0.25; for MSRL, not above 0.25; for MSWL, 14.4. As for MSEL, the enrichment ratio is not above 0.25. Regarding MSTW, the enrichment ratio was not above 0.25. For GKQS the value was not above 0.25; for SDCI, 4.22. The value for QYNK was not above 0.25; that for GGPL was not above 0.25; that for SNVY was 1.11. For AKII the value was 13.6. With AAII, the enrichment ratio stood at 12.4.

Consider NAII, for which the enrichment ratio was not above 0.25.

Turning to ADII, the enrichment ratio was found to be 1.41.

In the case of KAII, the enrichment ratio is not above 0.25. For KKII the value was not above 0.25; for DMTW, not above 0.25. The value for IQGQ was not above 0.25; that for GIPQ was not above 0.25. For GTSL the value was 9.63; for CVSL, not above 0.25; for CTSL, 11.6.

In the case of YTSL, the enrichment ratio is not above 0.25. Turning to KQSL, the enrichment ratio was not above 0.25. For TTSL the value was 17.6; for TVPF, not above 0.25.

As to QVGW, the enrichment ratio turned out to be 2.43. For EDEG the value was not above 0.25; for FEDM, not above 0.25; for RRYY, not above 0.25.

As to YGSL, the enrichment ratio was not above 0.25. On to RYEP, for which the enrichment ratio was not above 0.25. For ECEP the value was 15.1; for IPEP, not above 0.25. For AGLT the value was 7.3. The value for AGLS was 13.8; that for RGLT was not above 0.25; that for RGLA was not above 0.25. As to NGLT, the enrichment ratio is not above 0.25. The value for TGLA was 27.5; that for AGLA was 4.99; that for TGLT was 13.5.

As to NGLA, the enrichment ratio was not above 0.25. For VHMY the value was not above 0.25; for LARA, not above 0.25.

Consider WQQI, for which the enrichment ratio was not above 0.25. In the case of FPEF, the enrichment ratio was not above 0.25. The value for IHDS was not above 0.25; that for DVNT was not above 0.25; that for CFLN was not above 0.25. For EHHF the value was not above 0.25; for TGLN, 25.4.

As for NGLS, the enrichment ratio was not above 0.25. RGLS: the enrichment ratio was not above 0.25. For TGLS, the enrichment ratio stood at 14.9. Turning to EHHK, the enrichment ratio was found to be 14.4. Consider KSWI, for which the enrichment ratio is not above 0.25. The value for WIWI was not above 0.25; that for EHHE was not above 0.25. For the variant NGLN, the enrichment ratio was not above 0.25. TGWI: the enrichment ratio is 26.1. The value for FPGM was not above 0.25; that for LGWH was not above 0.25. For GMYH the value was not above 0.25; for PFMM, not above 0.25; for RQLT, not above 0.25. For HMPW the value was not above 0.25; for GHLA, not above 0.25. For the variant DNNV, the enrichment ratio was not above 0.25. For TWFG the value was not above 0.25; for WQAF, not above 0.25; for KYAW, not above 0.25.

With SIAW, the enrichment ratio worked out at 16.5. For STAW the value was 13.1; for YTAW, not above 0.25.

In the case of WIAW, the enrichment ratio was not above 0.25. For SQAW the value was not above 0.25; for FGTC, not above 0.25; for RLLI, not above 0.25. For DHVP the value was not above 0.25. Take CTSI: the enrichment ratio turned out to be 19.6. As to YTSI, the enrichment ratio is not above 0.25. For ITSI the value was not above 0.25.

For KQSI, the enrichment ratio is not above 0.25. The value for LTSI was not above 0.25; that for TTSI was 17.1. Turning to PECL, the enrichment ratio is not above 0.25. For DRWN the value was not above 0.25. For MHTT the value was not above 0.25; for METT, 13; for MFTT, not above 0.25. For QETT the value was not above 0.25; for NETT, not above 0.25; for TETT, 25.2. With DEMI, the enrichment ratio is not above 0.25. Take SQNC: the enrichment ratio is not above 0.25. For EVAF the value was not above 0.25; for GNFR, not above 0.25; for PGNR, not above 0.25. The value for RASR was not above 0.25. The value for SPIA was not above 0.25; that for SEWV was 0.784. As to DDIA, the enrichment ratio was not above 0.25. The value for MEIC was 11; that for SEIC was 32.9; that for STAV was 5.94. For SEAV the value was 13.6; for SEIA, 13.7.

For SEIS, the enrichment ratio was 8.01. SEIV: the enrichment ratio came out at 18.7. As for SEAE, the enrichment ratio came out at 5.82. For the variant SERC, the enrichment ratio is not above 0.25. For DHWR the value was not above 0.25; for MSEQ, not above 0.25.

Regarding LCAF, the enrichment ratio is not above 0.25. For MMGP the value was not above 0.25; for YYDN, not above 0.25.

Take PLDS: the enrichment ratio is not above 0.25. Take NPKR: the enrichment ratio is not above 0.25. For FGMH the value was not above 0.25; for SEIY, 21.5. The value for SEPV was not above 0.25; that for DDIY was not above 0.25. The value for SPIG was not above 0.25; that for SEMV was 23.8; that for SEEV was 1.98. For the variant SEIG, the enrichment ratio turned out to be 13.1. For SQIG the value was 9.99; for SEFV, 11.8. The value for SEMW was not above 0.25; that for KYIY was not above 0.25. The value for SFFV was not above 0.25; that for KQPW was not above 0.25.

As to DFRP, the enrichment ratio was not above 0.25. For WSND the value was not above 0.25; for AMAT, 3.36; for YYEG, not above 0.25.

For the variant ESCY, the enrichment ratio is not above 0.25.

On to SRIC, for which the enrichment ratio was not above 0.25. For LWNH the value was not above 0.25.

For the origin of these results see a collection of fitness landscapes (doi:10.1126/science.1257360).
